± gives the standard deviation of the averaged measurements.
The molecules below were run on HT-1080 (assay: relative cell viability with RSL3 co-treatment (fraction of control); higher = stronger protection from RSL3-induced ferroptosis (higher viability)). Conditions: 10 µM.
In the case of `NC(=O)c1cnc(N[C@@H]2CCCC[C@@H]2N)nc1Nc1cccc(-n2nccn2)c1`, the relative cell viability is reported as 0.56 ± 0.11.
`Nc1nc(N)c2nc(-c3cccc(O)c3)c(-c3cccc(O)c3)nc2n1` was tested, and the relative cell viability was 0.72 ± 0.03.
Molecule `C=CC(=O)Nc1cccc(Sc2nc(Nc3ccc(N4CCN(C)CC4)cc3)ncc2Cl)c1` has a relative cell viability of 0.423 ± 0.035.
For `CC(=O)c1c(C)c2cnc(Nc3ccc(N4CCNCC4)cn3)nc2n(C2CCCC2)c1=O`, the relative cell viability was 0.623 ± 0.074.
`COc1cc2ncnc(Nc3cccc(Cl)c3)c2cc1OC` [AG-1478 (Tyrphostin AG-1478)] gave a relative cell viability of 0.68 ± 0.2.
Work on `CCC[C@H](NC(=O)/C(C#N)=C/c1cccc(Br)n1)c1ccccc1` [Degrasyn (WP1130)] yielded a relative cell viability of 0.793 ± 0.064.
`O=C(c1cccc(Cl)c1F)N1CCN(Cc2cccc(Nc3nccs3)n2)CC1` gave a relative cell viability of 0.573 ± 0.049.
`O=C(NCc1cccc(O)c1)Nc1nc(-c2ccncc2)cs1` showed a relative cell viability of 0.77 ± 0.05.
For `Cc1ccccc1CN1C2=NCCN2C(=O)C2=C1CCN(Cc1ccccc1)C2` [TIC10 Analogue], the relative cell viability was 0.62 ± 0.079.
Work on `Cc1c(F)cc(C(=O)NC2CC2)cc1-c1ccc(C(=O)NCC(C)(C)C)cn1` yielded a relative cell viability of 0.563 ± 0.12.
For `O=C(c1ccc(/C=C/c2n[nH]c3ccccc23)cc1)N1CCNCC1`, the relative cell viability was 0.773 ± 0.076.
`O=C(O)[C@]1(Cc2cccc(Nc3nccs3)n2)CC[C@@H](Oc2cccc(Cl)c2F)CC1` showed a relative cell viability of 1.02 ± 0.14.
`CC(C)(O)CNc1ncc(-c2ccnc(Nc3ccnc(Cl)c3)n2)c(CC2CC2)n1` was tested, and the relative cell viability was 0.503 ± 0.031.
`Cn1cc(-c2ccc3ncc(Cc4ccc5ncccc5c4)n3n2)cn1` showed a relative cell viability of 0.727 ± 0.11.
In the case of `NC(=O)Nc1sc(-c2ccc(F)cc2)cc1C(N)=O`, the relative cell viability is reported as 0.87 ± 0.046.
`CC(C)n1nc(-c2ccc3oc(N)nc3c2)c2c(N)ncnc21` gave a relative cell viability of 0.787 ± 0.058.
Work on `COc1cc2ncnc(Nc3cccc(Cl)c3F)c2cc1OC(=O)N1CCN(C)C[C@H]1C` yielded a relative cell viability of 0.617 ± 0.025.
In the case of `C[C@@H]1COCCN1c1cc(C2([S@](C)(=N)=O)CC2)nc(-c2cc[nH]c3nccc2-3)n1`, the relative cell viability is reported as 0.777 ± 0.06.
Work on `Cc1cnc(Nc2ccc(OCCN3CCCC3)cc2)nc1Nc1cccc(S(=O)(=O)NC(C)(C)C)c1` yielded a relative cell viability of 0.433 ± 0.093.
`Cc1ccc(C(=O)Nc2ccc(CN3CCN(C)CC3)c(C(F)(F)F)c2)cc1C#Cc1cnc2cccnn12` showed a relative cell viability of 0.64 ± 0.11.
For `CCc1nc(-c2cccc(C)c2)c(-c2ccnc(NC(=O)c3ccccc3)c2)s1`, the relative cell viability was 0.783 ± 0.1.
With `Cc1c(NC(=O)OC[C@@H]2COCCN2)cn2ncnc(Nc3ccc4c(cnn4Cc4cccc(F)c4)c3)c12` the relative cell viability was 0.793 ± 0.023.
For `Cc1ncc(-c2ccnc(Nc3ccc(S(C)(=O)=O)cc3)n2)n1C(C)C`, the relative cell viability was 0.43 ± 0.095.
In the case of `CC(C)(C)c1cc(NC(=O)Nc2ccc(-c3cn4c(n3)sc3cc(OCCN5CCOCC5)ccc34)cc2)no1` [Quizartinib (AC220)], the relative cell viability is reported as 0.473 ± 0.04.
`C[C@@H]1CN(CC(=O)Nc2ccc3c(c2)Cc2cccc(-c4cc(=O)cc(N5CCOCC5)o4)c2S3)C[C@H](C)O1` gave a relative cell viability of 0.46 ± 0.11.
`O=C(Nc1ccccc1C(=O)NC1CCCCNC1=O)c1cc2ccccc2s1` (stereo not drawn) showed a relative cell viability of 0.803 ± 0.011.
Molecule `Cc1cc(C(C)Nc2ccccc2)c2nc(N3CCOCC3)cc(=O)n2c1` (stereo not drawn) has a relative cell viability of 0.627 ± 0.059.
`COCCOc1cnc2ccn([C@H](C)c3nnc4c(F)cc(-c5cnn(C)c5)cn34)c(=O)c2c1` gave a relative cell viability of 0.7767 ± 0.0058.
For `CCN(CC)CCCC(C)Nc1ccnc2cc(Cl)ccc12` (stereo not drawn) [Chloroquine Phosphate], the relative cell viability was 0.817 ± 0.12.
Molecule `O=C(Nc1cccc(Nc2ncc(Br)c(NCCc3cnc[nH]3)n2)c1)N1CCCC1` has a relative cell viability of 0.743 ± 0.04.
With `Nc1nccc(Oc2ccc(NC(=O)c3c[nH]cc(-c4ccc(F)cc4)c3=O)cc2F)c1Cl` the relative cell viability was 0.57 ± 0.036.
For `O=C1NC(=O)[C@@H](c2cn3c4c(cccc24)CCC3)[C@@H]1c1c[nH]c2ccccc12` [Tivantinib (ARQ 197)], the relative cell viability was 0.64 ± 0.085.
For `CC(C)(C)c1ccc(S(=O)(=O)/C=C/C#N)cc1`, the relative cell viability was 0.707 ± 0.015.
`CCN1/C(=C/C(C)=O)Sc2ccc(OC)cc21` showed a relative cell viability of 0.76 ± 0.1.
`O=C(Nc1ccc(-c2ccnc(Nc3ccc(N4CCOCC4)cc3)n2)cc1)C1CCCN1` (stereo not drawn) was tested, and the relative cell viability was 0.443 ± 0.1.
In the case of `O=C(NCCO)c1cccc(-c2cc(Nc3ccc(OC(F)(F)F)cc3)ncn2)c1`, the relative cell viability is reported as 0.713 ± 0.13.
`O=c1[nH]nc(Sc2ncc([N+](=O)[O-])s2)n1-c1ccc2c(c1)OCCO2` was tested, and the relative cell viability was 0.533 ± 0.045.
With `Cc1cc(Nc2nc(N[C@@H](C)c3ccc(F)cc3)c(C#N)cc2F)n[nH]1` the relative cell viability was 0.29 ± 0.017.

From the supplement of paper PMC9588786
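Further: viability read as CCK-8 absorbance at 450 nm in cells co-exposed to the GPX4 inhibitor RSL3, relative to a 0.01% DMSO vehicle control.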
